Assay results as given in PubChem BioAssay AID1645860 (Buhrlage Lab, Dana-Farber Cancer Institute and Novartis …, 2021).
In all, about 47,000 compounds went through this assay and about 2,500 (5.3%) were called active. Many of the other results were omitted from the sample, so actives are more common in it than they were. A number with no mark means an inactive call. Cut-off read from the data, not from the text of the source: active = inhibition above about 30%; inactive = the rest.

Molecular target: Ubiquitin carboxyl-terminal hydrolase 30 (Homo sapiens) (UniProt Q70CQ3)
Assay: inhibitors of human USP30 deubiquitinase (AID 1645860)
Details: purified USP30, Ub-rhodamine cleavage fluorescence; at 25 µM; hits give high values

Ubiquitin carboxyl-terminal hydrolase 30 (Homo sapiens), sequence (Q70CQ3 whole entry, looked up): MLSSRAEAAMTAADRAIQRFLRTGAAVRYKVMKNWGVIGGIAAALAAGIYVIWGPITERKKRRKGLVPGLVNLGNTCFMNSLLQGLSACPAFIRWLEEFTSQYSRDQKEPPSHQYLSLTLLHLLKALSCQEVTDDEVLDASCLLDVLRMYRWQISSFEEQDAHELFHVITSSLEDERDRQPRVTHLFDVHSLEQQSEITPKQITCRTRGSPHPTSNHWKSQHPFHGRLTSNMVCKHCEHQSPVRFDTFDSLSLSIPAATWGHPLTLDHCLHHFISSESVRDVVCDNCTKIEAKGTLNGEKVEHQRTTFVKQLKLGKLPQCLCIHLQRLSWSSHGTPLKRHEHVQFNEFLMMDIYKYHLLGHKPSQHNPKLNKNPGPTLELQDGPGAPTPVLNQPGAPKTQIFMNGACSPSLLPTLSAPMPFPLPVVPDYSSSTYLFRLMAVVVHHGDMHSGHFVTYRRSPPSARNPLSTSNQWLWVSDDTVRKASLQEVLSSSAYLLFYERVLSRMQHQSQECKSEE

Going from `CC(C)C(=O)N1CCN(C(=O)Cc2ccccc2)CC2(CC(=O)N(C)C2)C1` (centres undefined) to `Cn1nnc2c1CCN(C(=O)C1CCC1)C2COCc1ccccc1` (centres undefined), the inhibition falls from 17% to -10.7%.

First: Cc1cc(Nc2ncc(C)s2)cc(C2CCCN2c2ncccn2)n1 (centres undefined)
Second: CNc1cc(C)nc(C2CN(C(=O)c3ccnn3C(C)C)CCO2)c1 (centres undefined)
The inhibition of the first is lower: -49.2% for the first, 15.8% for the second.

Compared with `CCOC(=O)C1CCCN(c2cc3n(c(=O)n2)CCc2cc(OC)c(OC)cc2-3)C1` (centres undefined), `COc1ccc(CCNC(=O)Cn2c(=O)n(CC3CCC(C(=O)NC4CCCC4)CC3)c(=O)c3ccccc32)cc1OC` (centres undefined) is higher in inhibition: -59.6% for the first, 16.9% for the second.

Compared with `COc1ccc(C2=Nc3ncnn3C2=NCc2ccc(F)cc2)cc1OC`, `COc1ccc(-c2ocnc2C(=O)NCc2ccc(OC)c(OC)c2)cc1` is lower in inhibition: 0.0164% for the first, -6.37% for the second.

Compared with `CC1=C(c2ccc(C)cc2)S(=O)(=O)NC1=NCc1cccc(Br)c1`, `Cc1ccc(S(=O)(=O)NCc2c(-c3ccccc3)c3cc(C)ccc3[nH]c2=O)cc1` is lower in inhibition: 3.77% for the first, -9.29% for the second.

First: O=C(Cn1c(-c2nc(-c3ccc(F)cc3)no2)cccc1=O)N1CCCC1
Second: CN(C(=O)CSCc1nc(-c2ccc(F)cc2)no1)c1ccc(F)cc1
The inhibition of the first is higher: 11.4% for the first, -1.42% for the second.

Going from `O=C(Cn1cccc(-c2nc(-c3ccccc3)no2)c1=O)Nc1ccccc1F` to `CC(=O)c1cccc(NC(=O)c2cccc(-c3nc(-c4ccccc4)no3)c2)c1`, the inhibition rises from -12.8% to -9.31%.

Going from `CSCc1cc(N2CCOCC2)nc(-c2ccccn2)n1` to `O=S(=O)(c1ccc(Cl)c(-c2nnc(-c3ccccc3)o2)c1)N1CCOCC1`, the inhibition falls from 23.5% to 8.47%.

First: CC1CCN(S(=O)(=O)N2CCCC(C(=O)Nc3cc(F)ccc3F)C2)CC1 (centres undefined)
Second: O=C(COC(=O)C1CCN(S(=O)(=O)c2c(Cl)cccc2Cl)CC1)Nc1ccc2c(c1)CCC2
The inhibition of the first is higher: 18.2% for the first, 11.6% for the second.

Compared with `O=C(Nc1ccc(N2CCN(C3CCCC3)C2=O)nc1)c1cccnc1`, `CNC(=O)NC1CCN(c2nc3cccnc3n(Cc3ccc(C)cc3)c2=O)CC1` is higher in inhibition: -14.2% for the first, -0.331% for the second.

Going from `COc1ccc(OCC(=O)Nc2noc(-c3ccccc3)n2)cc1` to `COc1ccc(NC(=O)CSc2cn(CC(=O)N3CCCC3)c3ccccc23)cc1`, the inhibition falls from 24.4% to 18.7%.

Compared with `COc1cccc(NC(=O)Cn2c(C)cc(C)c2-c2nc(C(C)C)no2)c1`, `CC(C)c1noc(-c2ccc(-n3cnc(C(=O)NC4CC4)c3)nc2)n1` is higher in inhibition: -10.3% for the first, 1.32% for the second.

First: CC(=O)Nc1ccc(S(=O)(=O)NCc2ccc(C(=O)NCc3ccc(C)cc3)cc2)cc1
Second: Cc1ccc(S(=O)(=O)Nc2ccc(-c3c[n+]4ccccc4n3C)cc2)cc1
The inhibition of the first is lower: -1.25% for the first, 21.2% for the second.

Compared with `O=C1Nc2cc(C(=O)N3CCC4(CC3)OCCO4)ccc2N2C(=O)CCC12` (centres undefined), `O=C(C1CCOCC1)N1CCc2nc3ccccc3n2C(Cc2ccccc2)C1` (centres undefined) is higher in inhibition: 1.12% for the first, 8.3% for the second.

First: O=C(Cn1cc(S(=O)(=O)Cc2ccccc2F)c2ccccc21)N1CCCCCC1
Second: O=C(CCCn1c(=O)c2ccccc2n(Cc2ccccc2F)c1=O)NC1CCCC1
The inhibition of the first is lower: 3.16% for the first, 15.8% for the second.

Compared with `O=C(NCc1cccnc1-c1ccc(F)cc1)C1CCC1`, `O=C(COC(=O)c1ccc(F)cc1)NC1CCCc2ccccc21` (centres undefined) is lower in inhibition: 21.3% for the first, -8.55% for the second.

First: Fc1cccc(Nc2nc(-c3ccncc3)nc3c2CCC3)c1
Second: Cc1cc(F)ccc1NC(=O)Cc1n[nH]c(Cc2ccccc2)n1
The inhibition of the first is higher: 23.2% for the first, -13.4% for the second.

First: CC1CCCN(c2ccc(-c3nc(-c4cccnc4)no3)cc2[N+](=O)[O-])C1 (centres undefined)
Second: Cc1nc(-c2cccc(S(=O)(=O)Nc3ccccc3C)c2)no1
The inhibition of the first is higher: -2.58% for the first, -3.5% for the second.

Compared with `Cc1ccc(CCNCc2c(C(=O)O)n(C)c3ccccc23)cc1`, `COc1ccc(CCNCc2c(C(=O)O)n(Cc3ccc(Cl)cc3)c3ccccc23)c(OC)c1OC` is higher in inhibition: -4.51% for the first, 18.6% for the second.

Compared with `COc1cc(NC(=O)c2noc3c2CCc2sccc2-3)cc(OC)c1`, `COc1cccc(-c2ocnc2C(=O)NCc2ccc(OC)c(OC)c2)c1` is lower in inhibition: 8.21% for the first, -25.4% for the second.

Going from `CC(=O)N1CCCc2ccc(NC(=O)c3cccc([N+](=O)[O-])c3)cc21` to `O=C(c1ccccc1)c1ccc(NC2CCCc3ccccc32)c([N+](=O)[O-])c1` (centres undefined), the inhibition falls from 16.5% to -121%.

Compared with `CC1(C)OC(=O)[C@@]2(C)N[C@]1(C)C[C@@H]2C(=O)Nc1ccc(O)cc1`, `CC(C)C(=O)Nc1nc2ccc(CCC(=O)Nc3ccc(F)cc3)cc2s1` is higher in inhibition: -11.1% for the first, 26.5% for the second.

First: Cc1ccc(S(=O)(=O)CC(=O)Nc2sc(C)c(C)c2C(N)=O)cc1
Second: Cc1sc(NC(=O)c2ccc(S(=O)(=O)N(C)CC3CCCO3)cc2)c(C(N)=O)c1C (centres undefined)
The inhibition of the first is lower: -97.7% for the first, -70.8% for the second.

Compared with `Cn1cc(-c2cnc3n2CCC32CCN(S(=O)(=O)c3cccc(F)c3)CC2)cn1`, `Cc1cccc(-c2nnc(-c3cccc(S(=O)(=O)N4CCCC4)c3)o2)c1` is higher in inhibition: -1.9% for the first, 10.5% for the second.

Compared with `O=c1[nH]c2c(-c3ccccn3)nsc2c(=O)n1Cc1cccnc1`, `Cc1cccc(N2CC(C)Cn3c2nc2c3c(=O)n(CC(=O)OCc3ccccc3)c(=O)n2C)c1` (centres undefined) is lower in inhibition: 2.65% for the first, -36.6% for the second.

First: COc1ccc(C2c3c(oc4ccccc4c3=O)C(=O)N2c2cc(C)on2)cc1 (centres undefined)
Second: COc1ccc(-c2nc3c(c(=O)c4ccccc4n3C)c(=O)n2CCc2ccc(OC)c(OC)c2)cc1
The inhibition of the first is higher: 23.7% for the first, 7.98% for the second.

First: CCN1Cc2c(C(=O)NCCC(C)C)ncn2-c2ccccc2S1(=O)=O
Second: O=C(NCCc1ccccc1)c1cc2c(s1)CS(=O)(=O)C2
The inhibition of the first is higher: -4.42% for the first, -21.6% for the second.

Compared with `CN1C(=O)c2ccccc2C(C(=O)N2CCc3ccccc3C2)C1c1cccs1` (centres undefined), `O=C(Cc1ccc(F)cc1)Nc1ccccc1Cc1ccccc1` is higher in inhibition: 25% for the first, 27.2% for the second.

First: O=c1c(S(=O)(=O)c2cc(F)cc(F)c2)c[nH]c2ccc(F)cc12
Second: CN(CC(=O)Nc1ccc(F)cc1Cl)Cc1ccc2c(c1)OCO2
The inhibition of the first is lower: -13.9% for the first, -9.47% for the second.

Compared with `N#Cc1ccccc1Cn1c(=O)n(CCCC(=O)NCc2ccc(F)cc2)c(=O)c2ccccc21`, `O=C(NCc1ccc2c(c1)OCO2)C1=CCN(Cc2ccccc2)CC1` is lower in inhibition: 20.9% for the first, -38.4% for the second.

First: COC[C@H]1C[C@@H]2CN(S(=O)(=O)c3ccc(F)cc3)C(C)[C@H]1N2C (some centres undefined)
Second: Cc1ccc(F)cc1NC(=O)CN(C)Cc1ccc2c(c1)OCO2
The inhibition of the first is lower: -8.47% for the first, -0.987% for the second.

Going from `CCn1cc(-c2ccnc3cc(C(=O)NC4CCOCC4)nn23)c(C)n1` to `Cn1ccc(-c2cc(C(=O)NC3CC3)c3ccccn23)n1`, the inhibition falls from -12.3% to -423%.

First: O=C(O)CCNC(=O)/C(=C/c1ccc(Cl)cc1)NC(=O)c1ccco1
Second: COc1ccc(C)cc1NC(=O)COC(=O)C1(c2ccccc2F)CCCC1
The inhibition of the first is lower: -2.38% for the first, 22.5% for the second.

First: N#Cc1ccc(OC(=O)c2cc(S(=O)(=O)N3CCOCC3)c(Cl)cc2Cl)cc1
Second: O=C(Nc1ccc2sc(NC(=O)C3CCCCC3)nc2c1)NC1CCCC1
The inhibition of the first is higher: 1.53% for the first, 0.0388% for the second.

First: CC(C)N1CCN(C(=O)c2n[nH]c3c2CCCC3)CC1
Second: COCCN1C(=O)Cc2c(C)nc(C3(C)CCCN(c4cc(C)ncn4)C3)nc21 (centres undefined)
The inhibition of the first is higher: -5.42% for the first, -104% for the second.

In the case of `COc1ccc(CN=C2NS(=O)(=O)C(c3ccc(F)cc3)=C2C)cc1OC`, the inhibition is reported as 37% (active).
For `O=c1c2ccccc2c(-c2nc(-c3ccncc3)no2)cn1-c1ccc(F)cc1`, the inhibition was 44.8% (active).
For `CC(C)c1noc(-c2ccc(OCC(=O)Nc3ccccc3Br)cc2)n1`, the inhibition was 30.7% (active).
For `COc1ccc(NC(=O)CS(=O)(=O)c2cn(CC(=O)N3CCCC3)c3ccccc23)cc1`, the inhibition was 30.4% (active).
For `CSc1nc2c(c(Nc3ccc(C(C)=O)cc3)n1)CCC2`, the inhibition was 80.5% (active).
In the case of `CC(CCc1ccccc1)NCc1c(C(=O)O)n(Cc2ccccc2F)c2ccccc12` (centres undefined), the inhibition is reported as 33.3% (active).
For `Cc1ccc(Cn2c(C(=O)O)c(CNC(C)CCc3ccccc3)c3ccccc32)cc1` (centres undefined), the inhibition was 35.8% (active).
In the case of `Cc1ccc(S(=O)(=O)NC2=NC(c3ccccc3)c3cc(Cl)ccc3N2)cc1` (centres undefined), the inhibition is reported as 43.7% (active).
With `CCN(CC)S(=O)(=O)c1ccc(C(=O)Nc2sc(C)c(C)c2C(N)=O)cc1` the inhibition was 36.2% (active).
In the case of `O=C(Nc1nnc(-c2cccc([N+](=O)[O-])c2)o1)C1CCN(S(=O)(=O)c2ccc3c(c2)CCC3)CC1`, the inhibition is reported as 40.6% (active).
With `COc1ccc(CCNC(=O)CCCn2c(=O)c3ccccc3n(CC(=O)OCc3ccccc3)c2=O)cc1OC` the inhibition was 64.1% (active).
With `Cc1ccc(CNC(=O)CCCn2c(=O)c3sccc3n(CC(=O)OCc3ccccc3)c2=O)cc1` the inhibition was 70.7% (active).
`O=C(NCc1ccc2c(c1)OCO2)c1cc2c(s1)CS(=O)(=O)C2` was tested, and the inhibition was 34.4% (active).
With `Cc1nc(-c2cccc(NC(=O)C3CCN(c4ccccc4)C3=O)c2)no1` (centres undefined) the inhibition was 42.5% (active).
`COc1ccc(C(NC(=O)CN(C)Cc2ccc3c(c2)OCO3)c2ccccc2)cc1` (centres undefined) was tested, and the inhibition was 42% (active).
With `Nc1ccc(C(=O)OCC(=O)NC2CCCc3ccccc32)cc1[N+](=O)[O-]` (centres undefined) the inhibition was 31.6% (active).
`Cc1ccccc1NC(=O)Cc1csc2nc(-c3ccc(F)cc3)cn12` was tested, and the inhibition was 88.4% (active).
`CC(C)C(=O)Nc1nc2cc(NS(=O)(=O)c3ccccc3)ccc2s1` was tested, and the inhibition was 36.4% (active).
In the case of `COc1cc(OC)cc(-c2nnc(NC(=O)c3ccc([N+](=O)[O-])o3)o2)c1`, the inhibition is reported as 40.1% (active).
